The supplement of paper PMC11732987, “Enantioselective OTUD7B fragment discovery through chemoproteomics screening and high-throughput optimisation” (Communications Chemistry, 2025)

Columns and labels:
Test in all cases: log2 ratio of Biotin-Ahx-Ub-VS probe labelling (fragment/DMSO); higher = less target engagement (more negative = stronger competition), active = hit call of the paper (q ≤ 0.05, log2 ratio ≤ -1)
Conditions in all cases: compound concentration: 200 uM; treatment time: 3 h
[1] = target: USP34 (UniProt Q70CQ2)
How it was run: (§1)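 The table lists average log2 ratios of fragment over vehicle, from an unpaired t-test on global-median-normalised Spectronaut label-free quantities. Proteins with ≥2 unique peptides were used. Samples were HEK293T lysate (495 µg) treated in triplicate with fragment at 200 µM or vehicle for 3 h, then with Biotin-Ahx-Ub-VS (0.5 µM final) for 1 h, with labelled DUBs NeutrAvidin-enriched and run by diaPASEF LC-MS/MS.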

[2] = target: T1, USP36 (UniProt Q9P275)
T1 sequence (whole entry): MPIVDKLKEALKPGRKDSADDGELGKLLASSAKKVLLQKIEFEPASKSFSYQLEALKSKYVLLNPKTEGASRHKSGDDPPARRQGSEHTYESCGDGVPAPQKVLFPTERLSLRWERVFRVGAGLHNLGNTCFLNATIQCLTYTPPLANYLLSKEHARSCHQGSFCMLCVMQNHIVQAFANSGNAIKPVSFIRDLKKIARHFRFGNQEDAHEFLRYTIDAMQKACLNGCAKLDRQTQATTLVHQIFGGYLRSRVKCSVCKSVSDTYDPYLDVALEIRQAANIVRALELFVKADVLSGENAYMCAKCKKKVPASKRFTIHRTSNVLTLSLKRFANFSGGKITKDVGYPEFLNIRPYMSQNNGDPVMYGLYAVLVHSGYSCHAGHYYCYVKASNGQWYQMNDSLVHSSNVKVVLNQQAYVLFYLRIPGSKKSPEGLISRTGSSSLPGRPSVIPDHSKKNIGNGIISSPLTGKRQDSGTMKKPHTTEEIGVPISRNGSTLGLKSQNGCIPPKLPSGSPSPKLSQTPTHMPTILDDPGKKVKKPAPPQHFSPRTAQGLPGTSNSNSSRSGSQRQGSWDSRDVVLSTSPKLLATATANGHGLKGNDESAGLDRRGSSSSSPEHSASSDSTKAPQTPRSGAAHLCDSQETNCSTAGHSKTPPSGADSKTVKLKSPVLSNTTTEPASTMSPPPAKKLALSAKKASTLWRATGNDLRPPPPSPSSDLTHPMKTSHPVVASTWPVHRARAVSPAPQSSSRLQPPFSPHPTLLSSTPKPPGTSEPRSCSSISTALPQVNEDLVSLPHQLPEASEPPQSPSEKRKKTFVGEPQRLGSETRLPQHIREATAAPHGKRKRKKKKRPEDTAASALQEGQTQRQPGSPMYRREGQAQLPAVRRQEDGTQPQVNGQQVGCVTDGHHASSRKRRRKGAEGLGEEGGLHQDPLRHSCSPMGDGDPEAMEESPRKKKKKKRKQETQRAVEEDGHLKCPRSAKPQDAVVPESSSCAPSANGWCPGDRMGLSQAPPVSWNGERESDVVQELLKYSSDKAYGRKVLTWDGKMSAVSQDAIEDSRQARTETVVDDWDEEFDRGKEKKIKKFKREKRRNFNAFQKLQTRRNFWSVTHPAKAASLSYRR
How it was run: as §1

[3] = target: T2, USP38 (UniProt Q8NB14)
T2 sequence (whole entry): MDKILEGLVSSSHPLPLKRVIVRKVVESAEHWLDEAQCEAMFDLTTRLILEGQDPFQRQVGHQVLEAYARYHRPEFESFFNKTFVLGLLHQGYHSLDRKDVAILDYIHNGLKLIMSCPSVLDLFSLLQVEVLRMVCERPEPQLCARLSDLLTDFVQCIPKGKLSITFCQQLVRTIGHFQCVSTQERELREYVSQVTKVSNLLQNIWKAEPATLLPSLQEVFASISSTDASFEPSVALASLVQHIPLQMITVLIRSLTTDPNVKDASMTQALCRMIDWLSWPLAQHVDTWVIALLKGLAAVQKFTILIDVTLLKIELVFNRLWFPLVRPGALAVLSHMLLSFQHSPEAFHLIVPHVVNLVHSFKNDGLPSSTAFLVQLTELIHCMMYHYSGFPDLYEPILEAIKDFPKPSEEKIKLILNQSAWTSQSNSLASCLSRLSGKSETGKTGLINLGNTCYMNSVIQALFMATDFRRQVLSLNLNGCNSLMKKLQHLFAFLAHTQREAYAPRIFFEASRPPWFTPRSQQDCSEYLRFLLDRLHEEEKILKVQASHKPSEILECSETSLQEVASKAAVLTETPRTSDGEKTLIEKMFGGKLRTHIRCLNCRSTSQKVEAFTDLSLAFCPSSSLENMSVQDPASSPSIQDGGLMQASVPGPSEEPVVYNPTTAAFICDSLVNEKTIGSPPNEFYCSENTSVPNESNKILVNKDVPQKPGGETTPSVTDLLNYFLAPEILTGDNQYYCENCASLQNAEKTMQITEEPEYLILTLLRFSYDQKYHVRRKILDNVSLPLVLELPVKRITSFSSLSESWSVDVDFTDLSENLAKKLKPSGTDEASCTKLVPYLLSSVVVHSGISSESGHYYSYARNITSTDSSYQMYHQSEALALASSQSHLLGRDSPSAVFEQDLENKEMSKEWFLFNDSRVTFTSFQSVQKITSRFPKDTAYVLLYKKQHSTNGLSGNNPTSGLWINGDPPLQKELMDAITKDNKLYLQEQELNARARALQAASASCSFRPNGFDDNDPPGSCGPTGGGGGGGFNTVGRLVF
How it was run: as §1

[4] = target: T3, USP39 (UniProt Q53GS9)
T3 sequence (whole entry): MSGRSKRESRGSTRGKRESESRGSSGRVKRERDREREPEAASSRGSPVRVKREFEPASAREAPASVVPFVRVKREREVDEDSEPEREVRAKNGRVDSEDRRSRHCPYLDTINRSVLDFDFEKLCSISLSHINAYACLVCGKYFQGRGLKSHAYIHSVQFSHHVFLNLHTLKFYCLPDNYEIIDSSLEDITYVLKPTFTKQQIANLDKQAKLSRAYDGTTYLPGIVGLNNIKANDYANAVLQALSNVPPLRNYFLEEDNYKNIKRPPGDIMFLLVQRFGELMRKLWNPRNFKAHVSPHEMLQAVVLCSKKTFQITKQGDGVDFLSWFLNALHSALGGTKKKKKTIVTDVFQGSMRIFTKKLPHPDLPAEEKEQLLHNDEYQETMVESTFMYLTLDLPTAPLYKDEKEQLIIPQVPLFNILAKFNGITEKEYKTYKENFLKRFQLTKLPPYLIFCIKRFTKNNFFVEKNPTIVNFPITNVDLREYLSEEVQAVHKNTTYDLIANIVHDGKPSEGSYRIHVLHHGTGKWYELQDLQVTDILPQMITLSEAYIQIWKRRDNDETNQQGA
How it was run: as §1

[5] = target: T4, USP4 (UniProt Q13107)
T4 sequence (whole entry): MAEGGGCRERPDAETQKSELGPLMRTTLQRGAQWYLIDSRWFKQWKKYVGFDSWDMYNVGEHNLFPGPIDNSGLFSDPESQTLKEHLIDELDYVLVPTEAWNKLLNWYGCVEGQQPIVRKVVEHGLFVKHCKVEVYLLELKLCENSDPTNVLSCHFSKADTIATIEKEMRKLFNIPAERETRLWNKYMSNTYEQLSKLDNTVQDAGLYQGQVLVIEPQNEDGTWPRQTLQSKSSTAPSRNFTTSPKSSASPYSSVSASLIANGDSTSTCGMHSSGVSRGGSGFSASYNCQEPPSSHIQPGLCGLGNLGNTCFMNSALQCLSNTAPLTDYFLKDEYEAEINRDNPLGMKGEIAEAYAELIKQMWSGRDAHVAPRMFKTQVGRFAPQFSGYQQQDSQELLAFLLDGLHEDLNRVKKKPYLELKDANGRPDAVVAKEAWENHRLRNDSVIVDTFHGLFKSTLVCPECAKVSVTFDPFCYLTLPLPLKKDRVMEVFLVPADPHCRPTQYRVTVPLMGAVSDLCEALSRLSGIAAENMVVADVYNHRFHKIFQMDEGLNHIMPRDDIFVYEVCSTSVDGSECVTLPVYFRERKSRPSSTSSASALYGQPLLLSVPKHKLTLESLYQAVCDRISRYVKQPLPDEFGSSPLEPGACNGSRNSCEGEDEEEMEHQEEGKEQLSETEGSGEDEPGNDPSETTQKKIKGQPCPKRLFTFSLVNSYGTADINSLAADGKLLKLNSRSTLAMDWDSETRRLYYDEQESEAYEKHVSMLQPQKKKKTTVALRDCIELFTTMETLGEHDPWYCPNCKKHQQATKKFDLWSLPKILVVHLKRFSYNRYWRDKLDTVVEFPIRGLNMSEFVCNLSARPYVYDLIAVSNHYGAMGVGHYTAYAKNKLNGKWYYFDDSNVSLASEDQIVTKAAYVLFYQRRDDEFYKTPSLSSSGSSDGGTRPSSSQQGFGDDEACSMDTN
How it was run: as §1

Measured: log2 ratio of Biotin-Ahx-Ub-VS probe labelling

Chain of USP34 (Q70CQ2 whole entry, the tested form may be a part): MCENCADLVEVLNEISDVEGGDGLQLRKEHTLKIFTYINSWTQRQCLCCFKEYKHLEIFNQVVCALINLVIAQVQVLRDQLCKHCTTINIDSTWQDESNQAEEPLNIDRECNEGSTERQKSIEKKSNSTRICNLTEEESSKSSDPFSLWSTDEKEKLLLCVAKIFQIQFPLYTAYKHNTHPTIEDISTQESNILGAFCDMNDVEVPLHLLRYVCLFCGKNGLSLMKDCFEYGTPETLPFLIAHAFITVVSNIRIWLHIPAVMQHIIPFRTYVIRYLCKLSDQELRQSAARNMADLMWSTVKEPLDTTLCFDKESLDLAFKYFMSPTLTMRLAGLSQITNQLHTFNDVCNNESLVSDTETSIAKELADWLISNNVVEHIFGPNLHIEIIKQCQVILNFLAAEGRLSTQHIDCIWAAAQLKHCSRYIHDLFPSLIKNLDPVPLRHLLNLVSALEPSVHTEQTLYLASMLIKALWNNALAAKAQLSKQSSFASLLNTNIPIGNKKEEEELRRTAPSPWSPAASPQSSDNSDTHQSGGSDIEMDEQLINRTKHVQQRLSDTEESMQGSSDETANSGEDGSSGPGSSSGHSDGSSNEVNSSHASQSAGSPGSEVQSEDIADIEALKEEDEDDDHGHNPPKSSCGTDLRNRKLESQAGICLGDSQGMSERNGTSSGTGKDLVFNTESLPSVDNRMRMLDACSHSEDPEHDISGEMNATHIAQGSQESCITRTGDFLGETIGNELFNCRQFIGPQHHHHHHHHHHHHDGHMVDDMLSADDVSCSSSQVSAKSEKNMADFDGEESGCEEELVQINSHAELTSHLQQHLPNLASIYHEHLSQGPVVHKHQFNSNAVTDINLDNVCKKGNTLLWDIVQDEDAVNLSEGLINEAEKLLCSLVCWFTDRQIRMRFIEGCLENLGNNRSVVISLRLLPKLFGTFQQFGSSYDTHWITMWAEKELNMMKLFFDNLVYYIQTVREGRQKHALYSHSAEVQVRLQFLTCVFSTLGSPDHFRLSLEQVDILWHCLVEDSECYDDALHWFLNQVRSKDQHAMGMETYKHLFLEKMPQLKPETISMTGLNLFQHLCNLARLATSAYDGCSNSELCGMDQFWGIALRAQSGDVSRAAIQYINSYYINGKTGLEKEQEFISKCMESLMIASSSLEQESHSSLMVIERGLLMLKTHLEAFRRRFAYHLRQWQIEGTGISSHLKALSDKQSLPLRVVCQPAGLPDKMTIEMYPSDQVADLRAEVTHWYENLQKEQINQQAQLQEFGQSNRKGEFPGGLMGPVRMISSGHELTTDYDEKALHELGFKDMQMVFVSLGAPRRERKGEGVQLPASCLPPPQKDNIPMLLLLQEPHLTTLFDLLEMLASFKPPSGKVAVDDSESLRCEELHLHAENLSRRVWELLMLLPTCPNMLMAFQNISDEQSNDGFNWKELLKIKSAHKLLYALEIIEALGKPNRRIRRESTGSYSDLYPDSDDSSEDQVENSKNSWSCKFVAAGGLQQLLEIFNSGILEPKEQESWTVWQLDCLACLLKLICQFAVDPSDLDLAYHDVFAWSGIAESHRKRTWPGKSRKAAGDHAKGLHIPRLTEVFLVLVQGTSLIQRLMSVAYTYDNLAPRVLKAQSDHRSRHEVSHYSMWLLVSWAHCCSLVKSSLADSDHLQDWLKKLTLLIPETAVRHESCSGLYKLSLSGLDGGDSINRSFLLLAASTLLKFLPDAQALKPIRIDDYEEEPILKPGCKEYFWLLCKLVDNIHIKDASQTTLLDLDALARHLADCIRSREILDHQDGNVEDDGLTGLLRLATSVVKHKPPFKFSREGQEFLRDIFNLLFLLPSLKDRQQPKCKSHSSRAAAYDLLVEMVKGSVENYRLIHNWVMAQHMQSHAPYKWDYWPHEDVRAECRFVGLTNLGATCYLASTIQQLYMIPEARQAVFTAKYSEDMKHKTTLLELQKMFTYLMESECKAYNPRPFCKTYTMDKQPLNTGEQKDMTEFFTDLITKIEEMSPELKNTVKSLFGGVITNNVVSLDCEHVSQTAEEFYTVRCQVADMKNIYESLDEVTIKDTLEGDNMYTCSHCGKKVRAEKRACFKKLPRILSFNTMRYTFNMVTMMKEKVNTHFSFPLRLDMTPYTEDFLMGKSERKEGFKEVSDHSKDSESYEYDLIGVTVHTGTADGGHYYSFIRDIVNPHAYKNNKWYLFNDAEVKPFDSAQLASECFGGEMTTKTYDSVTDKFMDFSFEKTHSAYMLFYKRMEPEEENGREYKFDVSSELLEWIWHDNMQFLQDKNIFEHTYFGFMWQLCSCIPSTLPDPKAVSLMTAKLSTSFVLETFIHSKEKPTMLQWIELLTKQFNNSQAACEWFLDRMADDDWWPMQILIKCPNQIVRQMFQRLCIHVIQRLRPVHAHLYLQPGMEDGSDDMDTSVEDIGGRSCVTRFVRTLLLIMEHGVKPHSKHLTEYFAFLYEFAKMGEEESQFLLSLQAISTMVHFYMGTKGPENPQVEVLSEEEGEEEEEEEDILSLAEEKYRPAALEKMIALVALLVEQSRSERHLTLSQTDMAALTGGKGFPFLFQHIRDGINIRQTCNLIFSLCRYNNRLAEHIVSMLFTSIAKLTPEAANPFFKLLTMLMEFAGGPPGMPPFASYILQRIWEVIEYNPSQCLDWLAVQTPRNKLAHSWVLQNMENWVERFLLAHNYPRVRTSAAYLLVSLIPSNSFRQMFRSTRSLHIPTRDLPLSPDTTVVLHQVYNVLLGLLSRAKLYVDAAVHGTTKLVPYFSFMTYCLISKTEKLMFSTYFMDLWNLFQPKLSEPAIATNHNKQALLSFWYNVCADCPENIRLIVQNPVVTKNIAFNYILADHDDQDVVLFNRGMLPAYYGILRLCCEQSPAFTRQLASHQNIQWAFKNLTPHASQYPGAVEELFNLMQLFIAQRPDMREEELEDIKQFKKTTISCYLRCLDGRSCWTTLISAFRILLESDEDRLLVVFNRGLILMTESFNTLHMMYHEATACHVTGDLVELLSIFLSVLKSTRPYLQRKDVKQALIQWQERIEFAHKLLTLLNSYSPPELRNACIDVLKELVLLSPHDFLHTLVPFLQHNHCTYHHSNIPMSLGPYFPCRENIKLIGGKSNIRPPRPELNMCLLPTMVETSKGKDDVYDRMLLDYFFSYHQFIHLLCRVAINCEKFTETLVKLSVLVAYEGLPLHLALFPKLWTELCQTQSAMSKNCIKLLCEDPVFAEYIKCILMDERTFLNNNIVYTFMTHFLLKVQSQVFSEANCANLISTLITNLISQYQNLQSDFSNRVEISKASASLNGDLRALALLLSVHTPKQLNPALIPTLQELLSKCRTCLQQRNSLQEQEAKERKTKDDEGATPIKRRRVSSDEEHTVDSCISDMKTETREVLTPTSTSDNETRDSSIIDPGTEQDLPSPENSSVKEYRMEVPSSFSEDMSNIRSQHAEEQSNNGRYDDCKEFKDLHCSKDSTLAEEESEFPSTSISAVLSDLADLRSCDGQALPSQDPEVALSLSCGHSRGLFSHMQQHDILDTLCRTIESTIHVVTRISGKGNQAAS

O=C(CCl)Nc1ccc(Cl)c(F)c1
inactive: [1] -0.317 | [2] -0.136 | [3] -0.0529 | [4] 4.5e-05 | [5] -0.159
